Measured values as given in PubChem BioAssay (NCATS).
Results filed as inconclusive are left out. Calls of active or inactive are those of the source. The call rests on the fitted dose curve.

Assay: VSVG counterscreen qHTS to identify inhibitors of SARS-CoV-2 cell entry (AID 1645847); further: nearly all actives have a fitted effect of over 65% in size
Settings: VSV-G pseudotyped particle entry, luciferase; series mostly up to 57.2 µM
Method in brief: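 Luminescence read after 48 h infection at 37 C with VSV-G-pseudotyped MLV particles, following 1 h compound exposure of Expi293F cells stably expressing human ACE2; scaled between bald particle and VSV-G particle wells.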
Potency means the concentration at half of the fitted maximal effect.

| Compound | Potency |
| --- | --- |
| COc1cc([C@@H]2c3cc4c(cc3C(O[C@@H]3O[C@@H]5CO[C@@H](c6cccs6)OC5[C@H](O)[C@H]3O)C3COC(=O)[C@@H]32)OCO4)cc(OC)c1O (stereo partly drawn) | 42.9 nM (active) |
| CC[C@@]1(O)C(=O)OCc2c1cc1n(c2=O)Cc2cc3c([N+](=O)[O-])cccc3nc2-1 | 22.1 nM (active) |
| CO[C@H](C(=O)[C@@H](O)[C@@H](C)O)C1Cc2cc3cc(O[C@H]4C[C@@H](O[C@H]5C[C@@H](O)[C@H](O)[C@@H](C)O5)[C@@H](O)[C@@H](C)O4)c(C)c(O)c3c(O)c2C(=O)[C@H]1O[C@H]1C[C@@H](O[C@H]2C[C@@H](O[C@H]3C[C@](C)(O)[C@H](O)[C@@H](C)O3)[C@H](O)[C@@H](C)O2)[C@H](O)[C@@H](C)O1 (stereo partly drawn) | 152 nM (active) |
